From PubChem
A selection follows.
aSyn 5UTR act – Activators via SNCA 5'UTR binding, MLPCN; alpha-synuclein 5'UTR reporter, activators screen; activity score, % (tested at 7.5 µM), hits read low; 300,000 compounds, 7.1% hits; in the data active means activity score below about -60%
* hit, by the source's call.

SMILES | aSyn 5UTR act
COc1ccccc1N1CCN(/N=C/C(Cl)=C/c2ccccc2)CC1 | -159*
CC(C)c1ccc(-c2nnc(N)s2)cc1 | -102*
Cc1cccnc1NC(=O)Nc1cccc(Cl)c1 | -186*
COCc1cc(=O)n2[nH]c(-c3ccc(C)cc3)cc2n1 | -128*
O=C(N/N=C/C(Cl)=C/c1ccccc1)c1cnccn1 | -102*
Cc1ccc(Nc2nc(CSc3nnc(-c4ccc(F)cc4)n3C)cs2)cc1 | -144*
O=[N+]([O-])c1ccc2c(c1)nc1n2CCN(C2CCCCC2)C1 | -127*
CC1CCc2nc(NC(=O)Nc3ccc4c(c3)OCO4)sc2C1 (stereo not given) | -123*
CCCOc1ncnc2c1[nH]c1ccc(OC)cc12 | -130*
CC(C)(C)C(=O)CSc1ncnc2c1cnn2-c1ccccc1 | -162*
Cc1onc(-c2ccccc2Cl)c1C(=O)NCc1ccco1 | -80*
Cc1ccc(NC(=O)c2ccc(CN3CCc4ccccc4C3)cc2)cc1 | -101*
CCN1CCN(S(=O)(=O)c2ccc(Cl)c(C(=O)NCCc3ccccc3)c2)CC1 | -69*
Cc1c(C(N)=O)sc2nc(-c3ccccc3)cn12 | -105*
O=C(Nc1cccc([N+](=O)[O-])c1)Nc1ccc2c(c1)OCCO2 | -129*
CC1CCCCN1C(=O)CSc1nnc(-c2ccccc2O)o1 (stereo not given) | -84*
Cc1ccc2nc(-c3ccc(NC(=S)NC(=O)C(C)C)cc3)sc2c1 | -208*
CC(=O)Nc1ccc(Nc2c3c4c(cccc4n(C)c2=O)C(=O)c2ccccc2-3)cc1 | 59
CCOC(=O)C1CCN(Cc2c(O)ccc3ccccc23)CC1 | -108*
O=Cc1ccc2noc(-c3ccc(Cl)cc3)c2c1 | -67*
O=C(/C=C/c1cccc(F)c1)Nc1nccs1 | -209*
Nc1c(-c2ccccc2)n[nH]c1-c1ccccc1 | -219*
O=C(NC(=S)N1CCOCC1)c1cc2ccccc2o1 | -74*
CC(C)(C)C1CCC(OC(=O)CN2CCOCC2)CC1 (stereo not given) | -108*
O=C(NC(=S)Nc1ccccc1Br)c1ccc2c(c1)OCO2 | -137*
SMILES | aSyn 5UTR act
O=C(Nc1ccccc1)Nc1ccc2c(c1)CCC2 | -135*
CCOC(=O)c1ccc(NC(=O)CSc2nc(SC)ns2)cc1 | -107*
O=[N+]([O-])c1ccc(O)c(C=Nc2ccc3c(c2)OCCO3)c1 | -62*
COC(=O)/C=C/COc1ccccc1[N+](=O)[O-] | -63*
Cc1cccc(OCc2cc(-c3ccccc3)no2)c1C | -112*
O=C(CSc1ccccc1)NCCc1ccccc1 | -62*
Cc1ccc(S(=O)(=O)Nc2ccccc2CNc2ccccn2)cc1 | -75*
CCOC(=O)c1cnn(-c2ccc(C(F)(F)F)cn2)c1N | -277*
COc1cc(OC)cc(C(=O)Nc2nc3ccccc3[nH]2)c1 | -189*
Cc1ccc(C(=O)Nc2ccc3c(c2)OCO3)cc1S(=O)(=O)N1CCCC1 | -114*
C/C(=N\NC(=O)c1ccc(O)cc1)c1cccc(NC(=O)c2ccc(Cl)cc2)c1 | -161*
COc1ccc(-c2ccc3c(N)c(C(=O)c4cccc(OC)c4)sc3n2)cc1 | -71*
O=C(CSc1nnc(NC(=O)c2ccccc2F)s1)NCc1ccc(F)cc1 | -84*
COc1ccc([N+](=O)[O-])cc1N/C(=N/S(=O)(=O)c1ccccc1)c1ccccc1 | -70*
Cc1ccc(/C=C2/SC(=S)N(CCCC(=O)Nc3ccc(O)cc3)C2=O)cc1 | 86
CC1(C)CC(=O)c2c(nc(SCC(=O)Nc3nsc(-c4ccccc4)n3)c(C#N)c2-c2ccccc2)C1 | 74
Cc1cccc(SCC(=O)Nc2ccc3c(c2)OCCO3)c1 | -117*
CC(=O)Oc1ccccc1C(=O)Nc1ccccc1 | -93*
CC1CCc2cccc3c2N1c1cc(C#N)c(C#N)cc1O3 (stereo not given) | 71
Cc1ccc(NC(=O)c2cc(C)n(-c3ccccc3)c2C)cc1 | 106
CC(Nc1ccc2c(c1)OCCO2)C(=O)N1CCc2ccccc21 (stereo not given) | -65*
CC1CCC2(CC1)Nc1ccccc1C(=O)N2c1ccccc1 (stereo not given) | -105*
CC(C)Nc1nnc(SCC(=O)Nc2ccc3c(c2)C(=O)c2ccccc2C3=O)s1 | -184*
c1ccc2cc(-c3cc4ccccn4c3)ccc2c1 | -98*
COc1ccccc1/C=C/C=N/Nc1cccc(C(=O)O)c1 | -119*
SMILES | aSyn 5UTR act
C(=N\NC1=Nc2cccc3cccc1c23)/c1cccnc1 | -258*
O=C(CCS(=O)(=O)c1ccccc1)Nc1cccc(-c2nc3ccccc3s2)c1 | -135*
O=C(Nc1ccc(F)cc1)Nc1ccc2c(c1)CCC2 | -120*
CC1CC(C)CN(S(=O)(=O)c2ccc(C(=O)NCCCn3ccnc3)cc2)C1 (stereo not given) | 98
Cc1ccc(NC(=O)c2cc(-c3ccccc3O)n[nH]2)cc1Cl | -110*
O=C(/C=C/c1ccccc1)C1=C(O)C(=O)N(CCO)C1c1ccccc1[N+](=O)[O-] (stereo not given) | -62*
Cc1c(Cl)c(C(=O)NNC(=S)Nc2ccccc2)nn1C | -102*
CCOC(=O)c1c(C)c(C(=O)Nc2ccc(N(C)C)cc2)c(C)n1CC | -82*
COc1ccc(C(=O)/C=C/C(=O)N(CC(=O)NC2CCCCC2)Cc2ccc(F)cc2)c(O)c1 | 72
COc1ccc(C(=O)N/N=C(/C)c2ccc(N3CCCCC3)cc2)cc1 | -68*
COc1cccc(C(=O)NC(=O)Nc2cc(C)[nH]n2)c1 | -140*
Clc1cccc(Nc2nc(-c3cccnc3)cs2)c1 | -271*
O=C(Nc1ccc2nc3n(c(=O)c2c1)CCCC3)c1cccc(F)c1 | -82*
O=C(Nc1cccc(-c2nnc(-c3ccccc3)o2)c1)C1CCCCC1 | -105*
Cc1ccc(Cn2ncn(-c3ccccc3)c2=O)cc1 | -74*
COc1ccc(-n2nc(N)c(C(N)=O)n2)cc1 | -68*
Cn1c(NC(=O)CCc2ccccc2)cc(=O)n(C)c1=O | -186*
COc1ccc(C(=O)NNC(=O)c2ccccn2)cc1 | 79
CN(C)C(CNC(=O)c1cc2ccccc2oc1=O)c1ccccc1 (stereo not given) | -162*
CC1=C([N+](=O)[O-])C(c2cccc(Br)c2)C2=C(N1)c1ccccc1C2=O (stereo not given) | 90
COCCCN(C(C)=O)c1nc(-c2ccccc2)cs1 | -146*
CC1CCc2c(C(=O)Nc3nccs3)csc2C1 (stereo not given) | -151*
COc1ccc(-c2nnc(N(C)C(=O)C3CCOC3)s2)cc1 (stereo not given) | -66*
Cc1ccnc(NC(=O)c2cccc3ccccc23)c1 | -63*
O=C(Nc1nccs1)c1ccc(N2CCOCC2)c([N+](=O)[O-])c1 | -80*
SMILES | aSyn 5UTR act
O=C(c1cc(-c2ccc(Br)cc2)on1)N1CCCCCC1 | -145*
CCn1nnnc1SCC(=O)Nc1ccc2c(c1)OCCO2 | -118*
CCNc1oc(/C=C/c2ccc(OCC)cc2)nc1C#N | -188*
OC1CCN(C(=S)Nc2ccc(Nc3ccccc3)cc2)CC1 | -116*
N#Cc1cccc(NC(=O)CSc2ccc3c4c(cccc24)C(=O)c2ccccc2-3)c1 | -154*
Cc1cccc(-c2noc(CSc3ccccc3)n2)c1 | -170*
CCc1nnc(NC(=O)/C=C/c2cccs2)s1 | -160*
Cc1[nH]n(C(N)=S)c(=O)c1N=Nc1cccc(C(F)(F)F)c1 | -165*
CC(=O)Nc1ccc(/C=C/c2nc3ccccc3[nH]c2=O)cc1 | -83*
Clc1ccc(N=C2SCC3CCCCN23)cc1 (stereo not given) | -145*
CC(=O)Nc1ccc(S(=O)(=O)N2c3ccccc3C(C)=CC2(C)C)cc1 | 121
COc1ccccc1OCC(=O)Nc1ccc2c(c1)OCCO2 | -89*
CNC(=O)c1sc2nc(-c3ccc(OC)cc3)cn2c1C | -138*
Cc1ccc(C)c(S(=O)(=O)N2CCN(Cc3ccc(O)c4ncccc34)CC2)c1 | 74
C=CCN(c1ccc(C(=O)NCCc2ccccc2)cc1)S(C)(=O)=O | -109*
